# Screening results from PubChem.
# NPC1 prom act: qHTS Assay for NPC1 Promoter Activators. actives 2.4% (n = 320,000). Huh7 NPC1 promoter luciferase reporter, 24 h. AID 485313, 2010. Potency, µM (series often up to 9.22 µM), without a hit: at the top dose activation, usual class: activators; note: % of control where 0% means no effect; nearly all actives have a fitted effect of over 60% in size
#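 NPC1 promoter–luciferase Huh7 cells; 24 h compound; luminescence.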
# Luc counter: Counterscreen for Luciferase (Kinase-Glo TM) Inhibition; Kinase-Glo luciferase, ATP luminescence, 8 min; Potency, µM (top dose mostly 38.3 µM), without a hit: at the top dose activity change, negative = inhibition, usual class: inhibitors; actives 0.28% (n = 200,000); AID 1379, 2008; note: % is set by controls: 0 for no effect and ±100 for the full control effect; nearly all actives have a fitted effect of over 60% in size
#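 Compound is pinned into ATP-containing buffer (10 uM ATP, imidazole pH 7.2, 7 mM MgCl2). Kinase-Glo luciferase reagent is then added. Light output is recorded following an 8-min room-temperature incubation.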
# FLuc counter: qHTS profiling assay for firefly luciferase inhibitor/activator using purifed enzyme and Km concentrations of substrates (counterscreen for miR-21 project); purified FLuc, Km substrates, luminescence inhibition; actives 6.9% (n = 360,000); Potency, µM (doses to about 57.5 µM), inactives show top-dose activity change, negative = inhibition, most hits filed as inhibitors;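 note: plate controls were vehicle for no effect and reference inhibitor for full effect; nearly all actives have a fitted effect of over 55% in size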
# Target sequence (P08659 whole entry, looked up): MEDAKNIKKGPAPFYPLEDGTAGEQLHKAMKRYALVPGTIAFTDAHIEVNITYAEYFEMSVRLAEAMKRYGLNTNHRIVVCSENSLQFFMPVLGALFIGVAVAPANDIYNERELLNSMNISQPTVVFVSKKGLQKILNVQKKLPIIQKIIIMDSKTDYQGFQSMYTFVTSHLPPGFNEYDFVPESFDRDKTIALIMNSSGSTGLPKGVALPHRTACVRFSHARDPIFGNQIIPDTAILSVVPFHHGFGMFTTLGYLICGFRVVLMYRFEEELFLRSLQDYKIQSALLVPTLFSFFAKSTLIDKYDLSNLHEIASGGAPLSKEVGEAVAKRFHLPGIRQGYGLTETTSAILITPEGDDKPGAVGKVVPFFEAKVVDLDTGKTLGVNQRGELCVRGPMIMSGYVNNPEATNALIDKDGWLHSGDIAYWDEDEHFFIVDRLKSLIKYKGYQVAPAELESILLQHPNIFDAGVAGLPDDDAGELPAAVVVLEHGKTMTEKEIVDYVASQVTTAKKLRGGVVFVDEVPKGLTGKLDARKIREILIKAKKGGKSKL
#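 Purified P. pyralis luciferase (10nM final) with 10uM D-luciferin and 10uM ATP (Km levels) in 50mM Tris acetate pH 7.5, 10mM Mg acetate, 0.01% Tween-20, 0.05% BSA; qHTS 6-point titration, ~60 µM downward; luminescence read.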
# SMN2 splice up: qHTS Assay for Enhancers of SMN2 Splice Variant Expression; AID 1458, 2008; HEK293 SMN2-luciferase splicing reporter, luminescence, 30-36 h; Potency, µM (highest dose often 46.1 µM), inactives show top-dose activity change, positive = activation, usual class: activators; actives 2.8% (n = 210,000); note: % of control where 0% means no effect; nearly all actives have a fitted effect of over 55% in size
#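 qHTS luciferase splicing reporter: luminescence rises when SMN2 exon 7 is included in transfected HEK293 cells. Compound exposure lasted 30-36 h at 37C, with 4.5 mM final sodium butyrate as control, followed by a ONE-Glo read.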
# ELG1 genotox: qHTS screen for small molecules that induce genotoxicity in human embryonic kidney (HEK293T) cells expressing luciferase-tagged ELG1; HEK293T ELG1-luciferase reporter, luminescence, 16 h; Potency, µM (doses to about 46 µM), for the others: at the highest dose activity change, positive = activation, usual class: activators; actives 1.3% (n = 330,000); note: % of control where 0% means no effect; nearly all actives have a fitted effect of over 60% in size
#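 ELG1-luciferase HEK293T cells, 2,000/well; compound pinned in; 16 hr, 37 °C, 5% CO2; ONE-Glo, 30 min RT; luminescence on CCD imager.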
# Rab9 promoter act: qHTS Assay for Rab9 Promoter Activators. Huh7 Rab9 promoter-luciferase reporter, luminescence, 24 h. Potency, µM (doses to about 9.22 µM), inactives show top-dose activation, negative = inhibition, most hits filed as activators. actives 2.8% (n = 320,000). AID 485297, 2010; note: % of control where 0% means no effect; nearly all actives have a fitted effect of over 60% in size
#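 Huh7 cells stably carrying Rab9 promoter–luciferase reporter, plated 1500 cells/well, compound added after 2 h and incubated 24 h at 37 °C; luciferase luminescence then read after 10 min with detection reagent.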
# Active calls of the source: *; ? = inconclusive; . = no result shown; [ ] = dose if it differs, or a comment. Most compounds without a hit are left out; they make up all but 7.5% or so of the library. Calls come from the whole dose curve; as a rule, active = well fitted curve in the direction sought with a large enough effect; inconclusive = small, poorly fitted or top-dose-only effect, or another doubt; inactive = no such curve, though single readings can be large; an effect the other way counts as inactive or inconclusive. Potency is the fitted concentration of half-maximal effect.
SMILES,NPC1 prom act,Luc counter,FLuc counter,SMN2 splice up,ELG1 genotox,Rab9 promoter act
Cc1cc(C)nc(NC(=O)c2ccc3c(c2)OCO3)c1,18.4%,?,16.9µM*,6.6%,14.5%,17.2%
Cc1ccc(NC(=O)c2ccc(OC(=S)N3CCOCC3)cc2)cc1,?,-1.2%,-12.5%,2.1%,?,2µM*
C=C(C(C)=O)C(O)c1ccccc1 (stereo not drawn),.,-6.1%,.,5.1%,.,.
CC(=O)N/N=C\c1ccccc1OC/C=C/c1ccccc1,?,.,-17.2%,.,16.4µM*,26.7%
Clc1ccccc1CNc1nc2ccccc2c2nc(-c3cccnc3)nn12,.,.,-6.4%,-1.7%,.,.
Cc1ccc(C(=O)N2CCc3cc(CNC(=O)c4ccccc4F)ccc32)cc1,.,.,19µM*,.,.,.
O=C(Nc1ccccn1)c1ccc2ccccc2c1O,3.16µM*,.,21.3µM*,.,22.5%,3.16µM*
C=CCOc1ccc(/C(O)=C2/C(=O)C(=O)N(CCCn3ccnc3)C2c2ccco2)cc1 (stereo not drawn),16.3%,-1.5%,-17.9%,9.6%,6.0%,?
CCOC(=O)N/N=C\c1cccc(OC)c1OC/C=C/c1ccccc1,3.5%,.,9.53µM*,.,-3.9%,8.5%
COCCNC(=O)c1c(C)oc2nc(C)nc(N3CCOCC3)c12,.,.,0.1%,.,.,.
COC(=O)c1ccc(/C(O)=C(\C#N)c2nc3ccccc3s2)cc1,2.82µM*,.,7.57µM*,.,3.3%,3.16µM*
CCOC(=O)c1c(C)[nH]c(C)c1S(=O)(=O)NCC(=O)N(C)c1ccc(C)c(C)c1,.,.,-3.5%,.,.,.
Cc1c(CCC(=O)N[C@@H](CC(C)C)C(=O)O)c(=O)oc2cc3oc4c(c3cc12)CCCC4,-2.5%,.,16.9µM*,.,4.5%,-7.1%
O=S(=O)(N1CCCCC1)N1CCN(c2ccc(F)cc2)CC1,-1.5%,1.1%,-0.6%,10.9%,-4.6%,-1.5%
COCCCNC1=C(Cl)C(=O)c2ccccc2C1=O,-0.9%,.,?,.,-5.5%,-2.9%
CN(C)CCN(C(=O)c1ccco1)c1nc2cc3c(cc2s1)OCCO3,18.1%,.,-12.5%,.,18.3µM*,18.4%
CN(Cc1ccccc1)C(=O)CN1C(=O)CSc2ccc(S(=O)(=O)N3CCOCC3)cc21,.,.,0.3%,.,.,.
Cc1cc(C)c(S(=O)(=O)NCC(c2ccc(N(C)C)cc2)N2CCOCC2)c(C)c1 (stereo not drawn),.,.,-1.7%,.,.,.
CCOC(=O)N1CCc2c(sc(NCc3sccc3C)c2C(=O)Nc2cc(Cl)ccc2OC)C1,.,.,-3.3%,.,.,.
COc1cc(/C=C2\SC(=S)N(NC(=O)c3cccc(O)c3)C2=O)ccc1O,3.0%,.,10.7µM*,.,0.2%,20.0%
CC(C)(C)c1ccc(/C=C/C(=O)N2CCc3ccccc3C2)cc1,-0.7%,-5.2%,?,-1.0%,3.7%,-8.4%
Oc1ccc(-c2nc3ccc4ccccc4c3c3c2CCC3)cc1O,-2.1%,-1.2%,23.9µM*,-18.0%[1.84 µM],9.3%,0.6%
Cc1c(Cl)cccc1NC(=O)c1cccc(NC(=O)CCC(=O)O)c1,0.7%,-0.6%,1.2%,-8.6%,1.6%,-3.2%
CCOc1ccc(S(=O)(=O)c2cn(Cc3ccccc3C)c3ccc(OC)cc3c2=O)cc1,.,.,-0.6%,0.3%,.,.
CCOC(=O)c1cc(-c2cccc(C(F)(F)F)c2)nc2nc(SC)[nH]c(=O)c12,-2.0%,0.2%,12µM*,4.7%,-5.9%,-2.4%
Cc1ccc2c(c1)C(=NC1CCCCC1)c1cc3ccccc3nc1-2,10.7%,-1.1%,15.1µM*,2.82µM*,?,?
